According to PubChem BioAssay AID1159580 (chemical genetic matrix, 2015):
“And” between values parts separate entries of the source, which are not always exact repeats. Equal values may be shown once. The campaign covered roughly 5,500 compounds. About 2,000 (36%) were called active. Roughly 18% stayed inconclusive and do not appear here. No stated cut-off is given here; in the data, active means normalized growth mostly below about 0.91 (no sharp cut-off); inconclusive means no clear call, values can overlap the other calls; inactive means mostly above about 0.92. Some of the results follow.

Test: chemical genetic growth profiling, strain panel (AID 1159580);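 further: tested at 20 µM; growth read once vehicle control cultures reached saturation at 30 °C; 1 = growth at the plate median or of vehicle wells; lower values mean less growth of the strain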
Conditions: S. cerevisiae deletion strains, growth OD

Measured: normalized growth

NCCc1ccc(O)cc1
inactive: locus YAL021C, strain ccr4, active compounds read low 0.995 | locus YAL026C, strain drs2, active compounds read low 0.963 | locus YAL030W, strain snc1, active compounds read low 0.989 | locus YAL040C, strain CLN3, active compounds read low 0.988 | locus YBL061C, strain skt5, active compounds read low 0.975 | locus YBR009C, strain hhf1, active compounds read low 0.985 | locus YBR021W, strain FUR4, active compounds read low 0.97 | locus YBR023C, strain chs3, active compounds read low 0.98 | locus YBR171W, strain sec66, active compounds read low 0.957 | locus YBR229C, strain ROT2, active compounds read low 0.999 | locus YBR231C, strain swc5, active compounds read low 0.961 | locus YBR279W, strain paf1, active compounds read low 0.983 | locus YCL011C, strain gbp2, active compounds read low 0.997 | locus YCL016C, strain dcc1, active compounds read low 1.01 | locus YCL029C, strain bik1, active compounds read low 1.01 | locus YCL061C, strain MRC1 (second series), active compounds read low 1.01 | locus YCL069W, strain vba3, active compounds read low 0.99 | locus YCR088W, strain abp1, active compounds read low 0.972 | locus YDL005C, strain med2, active compounds read low 0.972 | locus YDL035C, strain GPR1, active compounds read low 1.01 | locus YDL040C, strain nat1, active compounds read low 0.984 | locus YDL074C, strain BRE1, active compounds read low 0.99 | locus YDL101C, strain DUN1, active compounds read low 1 | locus YDL185W, strain tfp1, active compounds read low 1 | locus YDL192W, strain arf1, active compounds read low 1 | locus YDR001C, strain nth1, active compounds read low 0.975 | locus YDR069C, strain doa4, active compounds read low 0.945 | locus YDR101C, strain arx1, active compounds read low 0.991 | locus YDR137W, strain rgp1, active compounds read low 0.981 | locus YDR150W, strain NUM1, active compounds read low 1.01 | locus YDR159W, strain sac3, active compounds read low 0.905 | locus YDR162C, strain NBP2, active compounds read low 1.01 | locus YDR195W, strain ref2 0.928 | locus YDR297W, strain sur2, active compounds read low 0.978 | locus YDR318W, strain mcm21, active compounds read low 0.997 | locus YDR334W, strain swr1, active compounds read low 0.967 | locus YDR335W, strain msn5, active compounds read low 0.983 | locus YDR363W, strain ESC2, active compounds read low 1.01 | locus YDR388W, active compounds read low 1 | locus YDR392W, strain spt3, active compounds read low 0.935 | locus YDR502C, strain sam2, active compounds read low 0.989 | locus YEL003W, strain gim4, active compounds read low 0.969 | locus YEL037C, strain rad23, active compounds read low 0.977 | locus YEL061C, strain CIN8 (second series), active compounds read low 0.975 | locus YEL061C, strain CIN8, active compounds read low 1 | locus YER002W, strain NOP16, active compounds read low 0.994 | locus YER015W, strain faa2, active compounds read low 0.994 | locus YER016W, strain bim1, active compounds read low 0.985 | locus YER110C, active compounds read low 0.993 | locus YER111C, strain swi4, active compounds read low 0.981 | locus YER155C, strain BEM2 (second series), active compounds read low 0.951 | locus YER155C, strain BEM2, active compounds read low 1.01 | locus YER167W, strain BCK2, active compounds read low 1 | locus YFR010W, strain ubp6, active compounds read low 0.957 | locus YGL078C, strain dbp3, active compounds read low 0.994 | locus YGL086W, strain mad1, active compounds read low 0.966 | locus YGL167C, strain pmr1, active compounds read low 0.972 | locus YGL173C, strain kem1, active compounds read low 0.964 | locus YGL227W, strain vid30, active compounds read low 0.978 | locus YGL240W, strain doc1, active compounds read low 0.96 | locus YGL248W, strain PDE1, active compounds read low 1.01 | locus YGL253W, strain hxk2, active compounds read low 0.972 | locus YGR078C, strain PAC10, active compounds read low 1.01 | locus YGR135W, strain pre9, active compounds read low 0.997 | locus YGR229C, strain SMI1, active compounds read low 1.01 | locus YGR252W, strain gcn5, active compounds read low 1.01 | locus YHR013C, strain ard1, active compounds read low 0.97 | locus YHR027C, strain rpn1, active compounds read low 0.99 | locus YHR030C, strain SLT2, active compounds read low 1 and 0.976 | locus YHR079C, strain IRE1 (second series), active compounds read low 0.994 | locus YHR079C, strain IRE1, active compounds read low 0.976 | locus YHR094C, strain hxt1, active compounds read low 1.01 | locus YHR129C, strain ARP1, active compounds read low 1.01 | locus YHR142W, strain chs7, active compounds read low 0.982 | locus YHR200W, strain rpn10, active compounds read low 1.03 | locus YIL066C, strain RNR3, active compounds read low 1.01 | locus YIL073C, strain SPO22, active compounds read low 0.985 | locus YIL125W, strain kgd1, active compounds read low 0.985 | locus YIR030C, strain dcg1, active compounds read low 0.996 | locus YJL092W, strain hpr5, active compounds read low 0.973 | locus YJL095W, strain BCK1 (second series), active compounds read low 0.978 | locus YJL095W, strain BCK1, active compounds read low 1.01 and 0.995 | locus YJL115W, strain asf1, active compounds read low 0.963 | locus YJL129C, strain trk1, active compounds read low 0.967 | locus YJL134W, strain LCB3, active compounds read low 1.01 | locus YJL154C, strain vps35, active compounds read low 0.975 | locus YJL164C, strain tpk1, active compounds read low 0.998 | locus YJL166W, strain qcr8, active compounds read low 0.986 | locus YJL168C, strain set2, active compounds read low 1 | locus YJL187C, strain SWE1 (second series), active compounds read low 1.01 | locus YJL187C, strain SWE1, active compounds read low 0.984 | locus YJR043C, strain POL32, active compounds read low 1.02 | locus YJR066W, strain TOR1, active compounds read low 0.932
